According to PubChem BioAssay (NCATS):
Inconclusive results are not listed. Calls of active or inactive are those of the source. Calls come from the whole dose curve; as a rule, active = well fitted curve in the direction sought with a large enough effect; inconclusive = small, poorly fitted or top-dose-only effect, or another doubt; inactive = no such curve, though single readings can be large; an effect the other way counts as inactive or inconclusive.

Key:
[1] = target: Calcium and integrin-binding protein 1 (Homo sapiens) (UniProt Q99828); test: Confirmatory qHTS for Identification of Calcium Integrin Binding Protein 1 (CIB1) Competitor (AID 1508617); note: % is set by controls: 0 for no effect and ±100 for the full control effect; nearly all actives have a fitted effect of over 65% in size
Calcium and integrin-binding protein 1 (Homo sapiens), sequence (Q99828 whole entry, looked up): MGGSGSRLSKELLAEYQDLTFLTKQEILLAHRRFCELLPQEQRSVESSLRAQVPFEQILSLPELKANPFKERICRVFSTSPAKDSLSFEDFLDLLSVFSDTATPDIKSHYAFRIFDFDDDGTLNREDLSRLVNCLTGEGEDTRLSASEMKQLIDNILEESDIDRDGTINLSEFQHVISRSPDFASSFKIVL
Summary of the method: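 FP competition: CIB1-GST (1 uM final) in 5 mM HEPES pH 7.4, 125 mM NaCl, 5 mM CaCl2, 0.01% Tween20 preincubated 15 min RT with compounds (up to 114 uM), then FITC-alphaIIb peptide (100 nM), 15 min RT; Ex 480/Em 540.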

[2] = qHTS to identify inhibitors of the type 1 interferon - major histocompatibility complex class I in skeletal muscle: primary screen against the NCATS LOPAC collection (AID 1347405);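 note: lytic HiBiT luminescence reporting HLA-B protein level; % is set by controls: 0 for no effect and ±100 for the full control effect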
Summary of the method: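 CRISPR-engineered immortalized human myoblasts (C25cl48) with HiBiT fused to endogenous HLA-B*08:01, stimulated with 4 ng/ml IFN-beta. LOPAC compounds tested as a 7-point 1:4.3 titration (top 46 uM final), 24 h at 37 C; lytic HiBiT luminescence read.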

[3] = qHTS to identify inhibitors of the type 1 interferon - major histocompatibility complex class I in skeletal muscle: primary screen against the NCATS Pharmaceutical Collection (AID 1347407);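 note: luminescence of HiBiT knocked into endogenous HLA-B as interferon-induced MHC class I level; % is set by controls: 0 for no effect and ±100 for the full control effect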
Summary of the method: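 Compounds […] were added to CRISPR-engineered HLA-B-HiBiT C25cl48 human myoblasts with 4.0 ng/ml IFN-beta. After 24 hrs at 37 C, cells were lysed and HiBiT luminescence measured.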

[4] = qHTS for inhibitors of adenylyl cyclases using a fission yeast platform: a pilot screen against the NCATS LOPAC library (AID 1347410);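 note: plate controls were DMSO vehicle for no effect and DPI positive control for full effect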
Summary of the method: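 GFP from fbp1-GFP reporter, read by Acumen laser cytometry, indicates AC inhibition in fission yeast expressing AC9, GNAS and PDE4D2. Cells grown 18 h in the dark at 30C with compounds, final up to 57 uM.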

[5] = target: Protein phosphatase 1D (Homo sapiens) (UniProt O15297); test: RapidFire Mass Spectrometry qHTS Assay for Modulators of WT P53-Induced Phosphatase 1 (WIP1) (AID 1347424);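 note: amount of dephosphorylated VEPPL-S-QETFS peptide product formed by WIP1; series mostly up to about 63 µM; plate controls were DMSO wells for no effect and GSK830371 inhibitor control at 10 µM for full effect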
Protein phosphatase 1D (Homo sapiens), sequence (O15297 whole entry, looked up): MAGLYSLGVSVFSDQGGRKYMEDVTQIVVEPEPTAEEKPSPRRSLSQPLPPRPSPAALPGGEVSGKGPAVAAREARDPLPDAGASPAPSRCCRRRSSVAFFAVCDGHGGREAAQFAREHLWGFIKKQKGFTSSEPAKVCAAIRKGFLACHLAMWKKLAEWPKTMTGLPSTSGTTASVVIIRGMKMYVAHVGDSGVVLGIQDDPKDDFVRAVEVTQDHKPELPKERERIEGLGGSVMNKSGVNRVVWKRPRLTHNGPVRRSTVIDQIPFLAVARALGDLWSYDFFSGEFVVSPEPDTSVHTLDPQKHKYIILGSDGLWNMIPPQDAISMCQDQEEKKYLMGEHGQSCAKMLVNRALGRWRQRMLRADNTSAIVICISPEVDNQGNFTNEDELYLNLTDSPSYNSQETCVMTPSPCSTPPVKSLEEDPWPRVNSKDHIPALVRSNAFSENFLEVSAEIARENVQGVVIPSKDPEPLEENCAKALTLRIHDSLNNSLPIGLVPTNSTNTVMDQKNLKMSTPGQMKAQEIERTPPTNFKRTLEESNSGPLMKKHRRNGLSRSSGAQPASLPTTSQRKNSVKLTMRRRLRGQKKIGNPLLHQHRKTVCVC
Summary of the method: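 WIP1 (10 nM final) was preincubated 1 h at room temperature with compounds in Tris-HCl pH 7.5, 30 mM MgCl2, TCEP, EGTA, BSA; 2 uM VEPPL-pS-QETFS phosphopeptide was added for 5 min, quenched with formic acid, and dephosphorylated product quantified by RapidFire MS.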

[6] = target: Protein phosphatase 1D (Homo sapiens) (UniProt O15297); test: Rhodamine-PBP qHTS Assay for Modulators of WT P53-Induced Phosphatase 1 (WIP1) (AID 1347425); note: % of control where 0% means no effect
Summary of the method: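 WIP1 (5 nM final) was preincubated with compound for 1 hour at room temperature. It then dephosphorylated 10 uM VEPPL-pS-QETFS peptide in Tris-HCl pH 7.5 with 30 mM MgCl2. Released Pi was detected by 10 uM Rh-PBP fluorescence (ex 525/em 598 nm) read at 1-min intervals for 11 min, as delta f1 - f0.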

[7] = Validation qHTS assay for inhibitors of Activation Induced Cytidine Deaminase (AID): UDG Counterscreen signal (AID 1347427); note: 0% is about no effect
Summary of the method: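 Counterscreen read of UDG activity (2 U/mL, 4/3x) in the FRET deamination format with AID (1 uM, 4/3x), DJC20/DJC23 substrates (250 nM, 4x), 4 h at room temperature. NaOH stop, fluorescence at 560 ex/665 em.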

[8] = target: Single-stranded DNA cytosine deaminase (Homo sapiens) (UniProt Q9GZX7); test: Validation qHTS assay for inhibitors of Activation Induced Cytidine Deaminase (AID): AID signal (AID 1347429); note: % is set by controls: 0 for no effect and ±100 for the full control effect
Single-stranded DNA cytosine deaminase (Homo sapiens), sequence (Q9GZX7 whole entry, looked up): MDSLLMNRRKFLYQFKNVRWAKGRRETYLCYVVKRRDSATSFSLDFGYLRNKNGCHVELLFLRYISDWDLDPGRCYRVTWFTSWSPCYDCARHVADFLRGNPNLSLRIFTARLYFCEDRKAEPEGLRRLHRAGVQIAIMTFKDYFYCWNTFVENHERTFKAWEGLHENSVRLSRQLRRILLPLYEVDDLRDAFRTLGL
Summary of the method: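 FRET deamination assay: 1 uM AID (4/3x stock) with UDG, compound up to 114 uM, then 250 nM DJC20/DJC23 substrate (4x stock) for 4 hr at room temperature. NaOH added, 30 min; fluorescence read 540/590 nm.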

[9] = Primary qHTS for inhibitors of La Crosse Virus (LACV) - induced cell death in SH-SY5Y cells (AID 1508616);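 note: top concentration of the series differs between compounds; 0% = infected DMSO wells and 100% = uninfected DMSO wells; higher means more rescue of cells from virus-induced death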
Summary of the method: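 SH-SY5Y cells (6000/well) plated 24 h, then given compounds by pin transfer and LACV at 0.01 MOI for 6 days at 37C. Viability measured by ATPLite luminescence, normalized to infected DMSO and uninfected DMSO.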

NC(=O)c1ncn([C@@H]2O[C@H](CO)[C@@H](O)[C@H]2O)c1O
inactive: outcome [1]

CNC1(C)C2CCC(C2)C1(C)C (stereo not drawn)
inactive: Potency [2] | Potency [3] | outcome [4] | Potency [5] | outcome [6] | outcome [7] | Potency [8] | Potency [9]

Fc1ccc(C(c2ccc(F)cc2)N2CCN(C/C=C/c3ccccc3)CC2)cc1
inactive: Potency [2] | Potency [3] | outcome [4] | Potency [5] | outcome [6] | outcome [7] | Potency [8] | Potency [9]

CCCCCN(CCCCC)C(=O)C(CCC(=O)O)NC(=O)c1ccc(Cl)c(Cl)c1 (stereo not drawn)
inactive: Potency [2] | Potency [3] | outcome [4] | Potency [5] | outcome [7] | Potency [8] | Potency [9]

O=C(O)CN(CCN(CC(=O)O)CC(=O)O)CCN(CC(=O)O)CC(=O)O
inactive: Potency [2] | Potency [3] | outcome [4] | Potency [5] | outcome [6] | outcome [7] | Potency [8] | Potency [9]

O=C(O)CP(=O)(O)O
inactive: Potency [2] | Potency [3] | outcome [4] | Potency [5] | outcome [6] | outcome [7] | Potency [8] | Potency [9]

CN(C)C/C=C(/c1ccc(Br)cc1)c1cccnc1
inactive: Potency [2] | Potency [3] | outcome [4] | Potency [5] | outcome [6] | outcome [7] | Potency [8] | Potency [9]

O=C(O)CN(CCOCCOCCN(CC(=O)O)CC(=O)O)CC(=O)O
inactive: Potency [2] | activity change, negative = inhibition [3] 1.04% [at 0.727 µM] | outcome [4] | activity change, negative = inhibition [5] 15.2% [at 0.505 µM] | activity change, negative = inhibition [6] -3.01% [at 0.575 µM] | outcome [7] | Potency [8] | Potency [9]

Nc1nc(N)c2nc(-c3ccccc3)c(N)nc2n1
inactive: Potency [2] | Potency [3] | outcome [4] | Potency [5] | outcome [6] | outcome [7] | Potency [9]

Cc1nc2c([nH]1)c(=O)n(C)c(=O)n2Cc1ccco1
inactive: Potency [2] | Potency [3] | outcome [4] | Potency [5] | outcome [6] | outcome [7] | Potency [8] | Potency [9]

CC[N+](C)(C)c1cccc(O)c1
inactive: Potency [2] | Potency [3] | outcome [4] | Potency [5] | outcome [7] | Potency [8] | Potency [9]

CCCCNc1c(C(=O)OCC)c(C)nc2c1cnn2CC
inactive: Potency [2] | Potency [3] | outcome [4] | Potency [5] | outcome [6] | outcome [7] | Potency [8] | Potency [9]

CCOC(=O)c1cnc2c(cnn2CC)c1NN=C(C)C
inactive: Potency [2] | Potency [3] | outcome [4] | Potency [5] | outcome [6] | outcome [7] | Potency [8] | Potency [9]

Nc1c2c(nc3ccccc13)CCCC2O (stereo not drawn)
inactive: Potency [2] | Potency [3] | outcome [4] | Potency [5] | outcome [7] | Potency [8] | Potency [9]

CC(C)NNC(=O)c1ccncc1
inactive: Potency [2] | Potency [3] | outcome [4] | Potency [5] | outcome [7] | Potency [8] | Potency [9]

CN(C)C(=O)Oc1cccc([N+](C)(C)C)c1
inactive: Potency [2] | Potency [3] | outcome [4] | Potency [5] | outcome [6] | outcome [7] | Potency [8] | Potency [9]

Cc1ccc(=O)n(-c2ccccc2)c1
inactive: Potency [2] | Potency [3] | outcome [4] | Potency [5] | outcome [6] | outcome [7] | Potency [8] | Potency [9]

CCNC(=O)N1CCN(CCCC(c2ccc(F)cc2)c2ccc(F)cc2)CC1
inactive: Potency [2] | Potency [3] | outcome [4] | Potency [5] | outcome [6] | outcome [7] | Potency [8] | Potency [9]

C[C@]12CCC(=O)C=C1CC[C@@H]1[C@@H]2C(=O)C[C@@]2(C)[C@H]1CC[C@]2(O)C(=O)CO
inactive: Potency [2] | Potency [3] | outcome [4] | Potency [5] | outcome [6] | outcome [7] | Potency [8] | Potency [9]

CC(C)(C)NCC(O)c1cc(O)cc(O)c1 (stereo not drawn)
inactive: Potency [2] | Potency [3] | outcome [4] | Potency [5] | outcome [6] | outcome [7] | Potency [8] | Potency [9]

CCCCNc1ccc(C(=O)OCCN(C)C)cc1
inactive: Potency [2] | Potency [3] | outcome [4] | Potency [5] | outcome [6] | outcome [7] | Potency [8] | Potency [9]

CN(C)[C@@H]1C(=O)C(C(N)=O)=C(O)[C@@]2(O)C(=O)C3=C(O)c4c(O)ccc(Cl)c4[C@@H](O)[C@H]3C[C@@H]12
inactive: Potency [2] | Potency [3] | outcome [4] | Potency [5] | outcome [6] | outcome [7] | Potency [8] | Potency [9]

NC/C=C/C(=O)O
inactive: Potency [2] | Potency [3] | outcome [4] | Potency [5] | outcome [6] | outcome [7] | Potency [8] | Potency [9]

FC(F)(F)c1ccccc1-n1ccnc1
inactive: Potency [2] | Potency [3] | outcome [4] | Potency [5] | outcome [6] | outcome [7] | Potency [8] | Potency [9]

CC(=O)Oc1cc(C(C)C)c(OCCN(C)C)cc1C
inactive: Potency [2] | Potency [3] | outcome [4] | Potency [5] | outcome [6] | outcome [7] | Potency [8] | Potency [9]
